Measurements reported in PubChem BioAssay (EPA / NIEHS).
Records with an inconclusive call do not appear. The source made the active and inactive calls. Rule for the calls: active = hit-call score of the fitted dose curve at least 0.9, where 1 is the maximum; inconclusive = response in the unintended direction; inactive = score below 0.9.

read-out: xenobiotic metabolism (CYP2C9), CYP2C9 (gene 1559); experiment: CLD_CYP2C9_6hr: CellzDirect (CLD) Gene Expression Assay for xenobiotic metabolism (CYP2C9) at 6 hours (AID 2283664)
Procedure: CLD_6hr is a cell-based, multiplexed-readout assay that uses hepatocyte, a human liver primary cell, with measurements taken at 6 hours after chemical dosing in a 96-well plate.CLD_CYP2C9_6hr is one of 16 assay component(s) measured or calculated from the CLD_6hr assay. It is designed to make measurements of mRNA induction, a form of inducible reporter, as detected with chemiluminescence signals by Quantitative Nuclease Protection Assay (qNPA) technology.Data from the assay component CLD_CYP2C9_6hr was analyzed at the endpoint, CLD_CYP2C9_6hr, in the positive analysis fitting direction relative to DMSO as the negative control and baseline of activity. Using a type of inducible reporter, gain-of-signal activity can be used to understand changes in the reporter gene as they relate to the gene CYP2C9. Furthermore, this assay endpoint can be referred to as a primary readout. To generalize the intended target to other relatable targets, this assay endpoint is annotated to the cyp intended target family, where subfamily is xenobiotic metabolism.
Human hepatocyte cultures were treated daily for two consecutive days with fresh dosing solutions containing appropriate concentrations of the 320 ToxCast chemicals (chemical identities were blinded to CellzDirect and other ToxCast collaborators), vehicle control (0.2% DMSO), and positive control inducers as summarized in Table 1. Due to the large number of treatment groups and chemicals examined, the ToxCast chemicals were divided into two groups (spanning two independent cultures of hepatocytes from separate donor preparations (Hu778: ToxCast plates 1 and 2; Hu776: ToxCast plates 3 and 4). Each preparation of human hepatocyte cultures was treated with respective vehicle control, medium only control, set of six positive controls/reference chemicals for the five hepatic receptor pathways, and a subset of eight of the ToxCast chemicals (indoxacarb, pyrithiobac-sodium, norflurazon, cyhalofop-butyl, methomyl, thiram, acetochlor, and propiconazole). These replicate data, coupled with internal replicates designed within the blinded ToxCast chemical library, provided additional data to evaluate interindividual differences between hepatocyte preparations and their potential impact on chemical profiles.Cell morphology and integrity were evaluated using phase-contrast microscopy as an indicator of hepatocyte cell health (Tyson & Green, 1987). Cultures for each treatment group (i.e., media, vehicle [0.2% DMSO], positive control inducers [multiple concentrations], and the ToxCast chemicals [multiple concentrations]) were observed and cell morphology was assessed relative to vehicle control cultures at each harvest time point (0, 6, 24, or 48 h). […] Images were evaluated at the conclusion of the study to assess changes in cell integrity and account for the effects of chemical exposure on uncharacteristic changes in concentration-dependent gene expression profiles. The results from these determinations of apparent cytotoxicity were annotated (yes/no) alongside the corresponding qNPA data for reference.At the conclusion of each treatment period, hepatocyte cultures (96-well) were washed with 1 volume of HBSS, lysed by addition of 25 ul ArrayPlate lysis buffer (HTG, Tucson, AZ), and 70 ul/well of Denaturation Oil, denatured by incubation at 95C for 10 min, and frozen at approximately -70C until analysis by nuclease protection assay (qNPA) (Roberts et al., 2007). For qNPA analysis, cell lysates were thawed at 50C for approximately 30 min, qNPA probes were added, and samples were incubated at 95C for 10 min to begin the detection process by denaturing the target RNA, dissociating the duplexes and secondary structure hybridization. At the conclusion of the hybridization period, S1 nuclease reagent was added to each sample to digest all nonprotected nucleotides at 50C for 60-90 min. […]

Compound	outcome
COCC(=O)N(c1c(C)cccc1C)C(C)C(=O)OC (stereo not given)	inactive
CCOc1nc(F)cc2nc(S(=O)(=O)Nc3c(Cl)cccc3Cl)nn12	inactive
CC(C)N1C(=O)c2ccccc2NS1(=O)=O	inactive
CCOP(=S)(OCC)Oc1nc(Cl)n(C(C)C)n1	inactive
COc1ccc(-c2ccccc2)cc1NNC(=O)OC(C)C	inactive
Cc1nc(N(C)C)nc(OC(=O)N(C)C)c1C	inactive
OC(c1ccc(Cl)cc1)(c1ccc(Cl)cc1)C(Cl)(Cl)Cl	inactive
COc1cc(OC)nc(NC(=O)NS(=O)(=O)c2ncccc2OCC(F)(F)F)n1	inactive
CC1(C)C(C(=O)OC(C#N)c2cccc(Oc3ccccc3)c2)C1(C)C (stereo not given)	inactive
O=C1C2CC=CCC2C(=O)N1SC(Cl)(Cl)Cl (stereo not given)	inactive
CCOP(=O)(OCC)Oc1nc(Cl)c(Cl)cc1Cl	inactive
CC1(C)CCC(=Cc2ccc(Cl)cc2)C1(O)Cn1cncn1 (stereo not given)	inactive
C=CCOC(=O)C(C)(C)OC(=O)c1cc(-n2c(=O)cc(C(F)(F)F)n(C)c2=O)ccc1Cl	inactive
CCOc1nc(C(Cl)(Cl)Cl)ns1	inactive
COCC(C)N(C(=O)CCl)c1c(C)csc1C (stereo not given)	inactive
CSC(=O)c1c(C(F)F)nc(C(F)(F)F)c(C(=O)SC)c1CC(C)C	inactive
COC(=O)NS(=O)(=O)c1ccc(N)cc1	inactive
CS(=O)(=O)c1cc(C(F)(F)F)ccc1C(=O)c1cnoc1C1CC1	inactive

Compound	outcome
CCNC(=O)NC(=O)C(C#N)=NOC	inactive
Nc1c(Cl)c(Cl)nc(C(=O)O)c1Cl	inactive
CC(C)=CC1C(C(=O)OCc2coc(Cc3ccccc3)c2)C1(C)C (stereo not given)	inactive
N#Cc1c[nH]cc1-c1cccc2c1OC(F)(F)O2	inactive
COP(=O)(OC)O/C(C)=C/C(=O)N(C)C	inactive
CO/N=C(/C1=NOCCO1)c1ccccc1Oc1ncnc(Oc2ccccc2Cl)c1F	inactive
O=C(O)c1c(Cl)ccc2cc(Cl)cnc12	inactive
Cc1ccc(N=CN(C)C=Nc2ccc(C)cc2C)c(C)c1	inactive
CCNP(=S)(OC)O/C(C)=C/C(=O)OC(C)C (stereo not given)	inactive
N#Cc1c(Cl)cccc1Cl	inactive
CCC(C)n1c(=O)[nH]c(C)c(Br)c1=O (stereo not given)	inactive
Nc1c(Cl)c(F)nc(OCC(=O)O)c1Cl	inactive
CCCCC(C#N)(Cn1cncn1)c1ccc(Cl)cc1 (stereo not given)	inactive
CN=C=S	inactive
COc1cc(Cl)c(OC)cc1Cl	inactive
CC(C)N1C(=O)N(c2ccccc2)CSC1=NC(C)(C)C	inactive
CS(=O)(=O)c1ccc(C(=O)C2C(=O)CCCC2=O)c([N+](=O)[O-])c1	inactive
